Assay outcomes deposited in PubChem BioAssay by several laboratories.
RTF Ca sens act: cardiac RTF calcium sensitization; IANBD-labeled TnC RTF fluorescence at EC20 calcium; 0% EC20 calcium, 100% full calcium; activation, % at 7.2 µM; actives 0.24% (n = 340,000);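 active = activation above the mean over all tested compounds plus 3 SD, cut at about 30% in these data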;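 also: rise in fluorescence read as greater calcium sensitivity of cardiac thin filaments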
Keap1-Nrf2 PPI: disrupts human Keap1 binding to Nrf2 peptide; Q14145; Keap1 Kelch-Nrf2 peptide fluorescence polarization, 1536-well; inhibition, % at 9.4 µM; actives 0.15% (n = 340,000); AID 504523; in the data active = inhibition above about 12%;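 also: human Keap1 Kelch domain with fluorescein labeled Nrf2 9mer peptide probe; 0% = neutral control wells and 100% = peptide positive control; higher means more block of Keap1 binding to Nrf2 peptide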
LANA DNA inh: KSHV C-LANA DNA binding inhibition | MBP-C-LANA/FAM-LBS DNA binding, fluorescence polarization | inhibition, % at 9 µM | actives 0.078% (n = 340,000);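 active = highest replicate inhibition at or above 60% at 9 µM, even if other replicates fall short; inactive = all replicates below 60% inhibition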;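 also: 0% = neutral control wells and 100% = 4 µM acridine orange control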
eLon inh: inhibitors of E. coli Lon protease; P0A9M0; purified E. coli Lon protease, fluorescence polarization; inhibition, % at 7.94 µM; actives 0.42% (n = 360,000); AID 602123; in the data active = inhibition above about 13%, passing the limit was not always enough;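 also: 0% = enzyme with probe and DMSO and 100% = no enzyme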
Target sequence (P0A9M0 whole entry, looked up): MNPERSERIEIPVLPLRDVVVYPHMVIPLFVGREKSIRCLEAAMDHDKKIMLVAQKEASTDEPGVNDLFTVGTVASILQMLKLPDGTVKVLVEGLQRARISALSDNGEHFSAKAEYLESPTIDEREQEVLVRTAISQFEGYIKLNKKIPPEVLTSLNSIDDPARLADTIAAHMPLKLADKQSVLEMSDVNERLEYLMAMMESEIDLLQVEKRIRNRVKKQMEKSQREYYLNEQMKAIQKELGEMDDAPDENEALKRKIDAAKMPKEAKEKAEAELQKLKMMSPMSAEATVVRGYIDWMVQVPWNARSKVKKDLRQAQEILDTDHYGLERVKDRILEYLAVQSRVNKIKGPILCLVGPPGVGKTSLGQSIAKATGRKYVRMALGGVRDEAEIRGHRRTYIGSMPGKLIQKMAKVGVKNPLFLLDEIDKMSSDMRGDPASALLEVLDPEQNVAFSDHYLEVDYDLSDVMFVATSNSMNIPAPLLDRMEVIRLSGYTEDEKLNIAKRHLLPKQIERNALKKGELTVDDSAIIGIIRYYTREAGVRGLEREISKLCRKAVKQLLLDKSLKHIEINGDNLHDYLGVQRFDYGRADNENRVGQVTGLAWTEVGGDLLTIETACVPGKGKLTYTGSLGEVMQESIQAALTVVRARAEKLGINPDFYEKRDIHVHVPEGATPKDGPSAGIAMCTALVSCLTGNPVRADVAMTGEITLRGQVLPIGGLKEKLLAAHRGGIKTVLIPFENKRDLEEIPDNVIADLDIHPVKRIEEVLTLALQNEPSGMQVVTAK
Cardiac RTF inh: cardiac RTF calcium desensitization; IANBD-labeled cardiac RTF, Ca2+ fluorescence; inhibition, % at 7.15 µM; actives 0.12% (n = 340,000); AID 493244;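 active = inhibition above the mean inhibition of all tested compounds plus 3 SD, cut at about 17% in these data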;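 also: assay run at fixed EC70 calcium of 1.6 mM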
Keap1 TSA: binders of human Keap1 Kelch domain | shares compounds with Keap1-Nrf2 PPI | Keap1 Kelch thermal shift, delta Tm; active compounds read high | max delta Tm, degrees C | actives 8% (n = 400) | AID 651823; in the data active = max delta Tm above about 0.48 degrees C
Sypro dye melt: shifts Sypro Orange melt without protein, a false positive; AID 651858; shares compounds with Keap1-Nrf2 PPI; delta Tm, degrees C (no concentration beside the values); 140 tested, under 10 active; Sypro Orange dye-only thermal melt, no protein, delta Tm; top dose 26 µM;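 active = at highest dose tested, delta Tm positive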
eLon confirm: E. coli Lon inhibition confirmation | shares compounds with eLon inh | purified E. coli Lon, fluorescence polarization | inhibition, % at 7.94 µM | actives 31% (n = 1,400); in the data active = inhibition above about 16%;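 also: 0% = enzyme with probe and DMSO and 100% = no enzyme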
Active calls of the source: *; i = inactive; . = no result given; + = active, no number. Rows were chosen to be rich in hits. Some 0.82% of all compounds tested hit in one or more screens of this group.

SMILES	RTF Ca sens act	Keap1-Nrf2 PPI	LANA DNA inh	eLon inh	Cardiac RTF inh	eLon confirm	others
CCCCCC(=O)N1CCCC1	2	16*	-2	-2	-2	.	Keap1 TSA=-0.08;Sypro dye melt=-23
CC(C)C[C@@H](CN1CCC[C@H]1CN1C(=O)C(=O)NC[C@@H]1Cc1ccc(O)cc1)N1C[C@H](Cc2ccc(O)cc2)N(CC2CCCCCC2)C(=O)C1=O	.	.	.	13	.	.
O=C(CNC(=O)c1ccc(-c2ccccc2)cc1)Nc1ccc(S(=O)(=O)Nc2ncccn2)cc1	2	-3	-1	30*	0	43*
COC(=O)c1ccc(N(CC(=O)NC2CCCC2)C(=O)c2ccc(C)s2)cc1	-3	-5	0	-8	1	.
N=c1c2c(-c3ccccc3)c(-c3ccccc3)n(Cc3ccco3)c2ncn1CCCn1ccnc1	4	-3	-1	-11	4	.
CN1CC=C2C(C#N)=C(N)C(C#N)(C#N)[C@H](c3ccoc3)[C@H]2C1	50*	27*	58	130*	-56	109*	Keap1 TSA=-0.08
CCOC(=O)c1cc(OC)c2cccc(CN3CCCC(C)(C(=O)NCCOC)C3)c2c1 (stereo not given)	.	.	.	-2	.	.
O=C1N/C(=C/c2ccc(N3CCCC3)cc2)C(=O)N1c1ccccc1	6	-4	-1	-59	-8	.
CCn1cc(CN2CCC(n3nccc3NC(=O)C3CCCC3)CC2)c(C)n1	-2	1	0	-4	3	.
CCC(=O)/C=C1/Sc2ccccc2N1CC	-1	2	3	-5	-3	.
CC(C)c1nnc(N2C(=O)C(O)=C(C(=O)c3cccs3)C2c2ccccc2)s1 (stereo not given)	25	20*	35	34*	-46	80*	Keap1 TSA=-0.16
Cn1cnnc1SCC(=O)Nc1ccc(N2CCCCC2)cc1	8	-2	2	1	-10	.
CNc1c(N)n(Cc2ccccc2)c(=O)[nH]c1=O	7	8	28	33*	-15	24*
Cc1oc2cc(O)ccc2c(=O)c1-c1nncn1-c1ccccc1	13	25*	49	34*	-32	51*	Keap1 TSA=0.11;Sypro dye melt=-22
COC(=O)N/N=C/c1cn(Cc2ccccc2Cl)c2ccccc12	-1	17*	2	-2	3	.	Keap1 TSA=-0.17;Sypro dye melt=-23
Cc1cccc(N2C(=O)c3cccc4c(N(C)CCO)ccc(c34)C2=O)c1	331*	12*	68*	175*	-273	144*	Keap1 TSA=-0.01
CNC(=O)c1c(NC(=O)CCS(=O)(=O)c2ccc(C)cc2)sc(C)c1C	-2	-4	-1	-1	-7	.
CC1OC2(C)OC(=N)C1(C#N)C(C#N)(C#N)C2c1ccccc1 (stereo not given)	14	23*	37	15*	-14	4	Keap1 TSA=-0.03;Sypro dye melt=-29
O=C(CN1C(=O)c2ccccc2C1=O)c1ccccc1	2	-2	3	-4	-4	.
CCOc1ccccc1NC(=O)CSc1nnnn1C1CCCC1	-9	7	2	4	-10	.
Oc1ccc2c(c1)OCC1(O)Cc3cc(O)c(O)cc3C21 (stereo not given)	13	18*	19	+	-3	+	Keap1 TSA=-0.11
CCN1C(=NCCCOC(C)C)N[C@@H](CCc2ccccc2)[C@H](C(=O)NCCCOC(C)C)[C@H]1C	3	-4	4	10	-3	.
Cc1ccsc1C(=O)N1CCN(c2ncc(C(F)(F)F)cc2Cl)CC1	2	1	-1	23*	0	-6
COCCNC(=O)NC(=O)CN1CCCc2ccccc21	-4	0	4	48*	2	6
COc1ccc(OC)c(S(=O)(=O)Nc2ccc(F)cc2)c1	-8	12*	3	-6	-1	.	Keap1 TSA=-0.08
SMILES	RTF Ca sens act	Keap1-Nrf2 PPI	LANA DNA inh	eLon inh	Cardiac RTF inh	eLon confirm	others
O=C(/C=C/c1ccc(F)cc1)N1CC[C@@]2(O)CCCC[C@H]2C1	1	-7	2	-1	0	.
Nc1c(C(=O)O)nnn1Cc1ccccc1	2	-3	-1	0	-5	.
CC1CCc2c(sc3[nH]c(=S)n(C)c(=O)c23)C1 (stereo not given)	3	-2	-4	0	-5	.
COc1ccc2ccccc2c1C(O)c1nccn1C (stereo not given)	84*	33*	55	55*	-129	168*	Keap1 TSA=0.1
CCCCC1OC2(C)OC(=N)C1(C#N)C(C#N)(C#N)C2c1ccccc1 (stereo not given)	17	30*	57	29*	-18	11	Keap1 TSA=-0.12
COc1ccc(NC(=O)c2cccc(N3C(=O)c4cccc([N+](=O)[O-])c4C3=O)c2)cc1	-4	1	1	19*	-8	0
Cc1ccc(C)c(OCCC(=O)NNC(=O)c2ccncc2)c1	1	-1	0	-10	-4	.
Cc1nc(Cl)c2c(n1)NC1=C(O2)C(=O)CCC1	47*	28*	51	84*	-75	144*	Keap1 TSA=-0.12;Sypro dye melt=-23
N#CC1=C(N)Oc2cc(N)ccc2C1c1cccc(F)c1 (stereo not given)	3	-5	-1	-20	2	.
CC(C)CCN1C(=O)c2cccc3c(N)ccc(c23)C1=O	658*	71*	96*	+	i	143*	Keap1 TSA=0.11
Fc1ccc(C2=CC(c3ccco3)n3ncnc3N2)cc1 (stereo not given)	70*	19*	33	79*	-83	-3	Keap1 TSA=-0.03
COc1ccc(-c2cc(C(=O)OC3CCOC3=O)c3ccccc3n2)cc1 (stereo not given)	-2	-2	1	-12	-1	.
CCOC(=O)c1cc(OC)c2cccc(CN3CCC(C)(C(=O)NCCOC)C3)c2c1 (stereo not given)	.	.	.	97*	.	46*
O=C(c1ccc2c(c1)CCN2S(=O)(=O)c1ccccc1)N1CCN(c2ccccc2F)CC1	-2	-2	-1	18*	2	4
COc1cccc(C2=CC(c3cccs3)n3nnnc3N2)c1 (stereo not given)	6	15*	32	35*	-24	10	Keap1 TSA=-0.13
COc1ccc2c3c(cccc13)C(=O)CC2	715*	164*	163*	+	i	+
CC(C)C[C@H](NC(=O)c1nc[nH]c1C(=O)N(C)Cc1ccccc1)C(=O)OC(C)(C)C	-1	-1	0	-3	-4	.
CN1CC=C2C(C#N)=C(N)C(C#N)(C#N)C(c3ccsc3)C2C1 (stereo not given)	28	17*	36	60*	-33	32*	Keap1 TSA=-0.17
